Source: the supplement of paper PMC8371130
Where a name gives a salt, the structure may show the parent alone.

Test system: HL-1
Assay: relative cell viability (CellTiter-Glo) vs DMSO control (% of DMSO control); higher = more viable cells
How it was run: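 In 384-well plates, 1000 HL-1 mouse atrial cardiomyocytes per well were plated with compounds at 40, 200, 1000 or 5000 nM in 0.01% DMSO. Hypoxia at 1% O2 for 48 h began one day later and was followed by 24 h of reoxygenation, with parallel plates held in normoxia. CellTiter-Glo luminescence gave cell viability relative to vehicle-treated control cells.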

[1] = oxygen condition: hypoxia 48 h (1% O2) + reoxygenation 24 h, 40 nM
[2] = oxygen condition: hypoxia 48 h (1% O2) + reoxygenation 24 h, 200 nM
[3] = oxygen condition: hypoxia 48 h (1% O2) + reoxygenation 24 h, 1000 nM
[4] = oxygen condition: hypoxia 48 h (1% O2) + reoxygenation 24 h, 5000 nM
[5] = oxygen condition: normoxia 72 h, 40 nM
[6] = oxygen condition: normoxia 72 h, 200 nM
[7] = oxygen condition: normoxia 72 h, 1000 nM
[8] = oxygen condition: normoxia 72 h, 5000 nM

| Structure (SMILES) | relative cell viability [1] | relative cell viability [2] | relative cell viability [3] | relative cell viability [4] | relative cell viability [5] | relative cell viability [6] | relative cell viability [7] | relative cell viability [8] |
| --- | --- | --- | --- | --- | --- | --- | --- | --- |
| CC1=C(C(=O)OC(C)C)C(c2cccc([N+](=O)[O-])c2)C(C(=O)OC2CN(C(c3ccccc3)c3ccccc3)C2)=C(N)N1 (stereo not drawn) [Azelnidipine] | 104 | 110 | 106 | 112 | 109 | 110 | 112 | 119 |
| O=c1c(-c2ccc(O)cc2)coc2cc(O)ccc12 [Daidzein] | 107 | 102 | 105 | 113 | 107 | 107 | 105 | 118 |
| CC1=CC(=O)c2ccccc2C1=O [Menadione] | 100 | 98.2 | 102 | 109 | 101 | 104 | 101 | 106 |
| OCC(CO)N[C@H]1C[C@](O)(CO)[C@@H](O)[C@H](O)[C@H]1O [Voglibose] | 109 | 117 | 113 | 113 | 105 | 114 | 116 | 115 |
| CC(=O)OCC(CCn1cnc2cnc(N)nc21)COC(C)=O [Famciclovir] | 101 | 104 | 100 | 113 | 106 | 106 | 105 | 121 |
| CC1=NN(c2ccc(C)c(C)c2)C(=O)/C1=N\Nc1cccc(-c2cccc(C(=O)O)c2)c1O [Eltrombopag] | 105 | 86 | 109 | 107 | 106 | 112 | 111 | 108 |
| O=P(O)(O)C(O)(Cc1cccnc1)P(=O)(O)O [Risedronic acid] | 94 | 101 | 96.4 | 71.4 | 99 | 108 | 105 | 107 |
| O=C1[C@H](CC[C@H](O)c2ccc(F)cc2)[C@@H](c2ccc(O)cc2)N1c1ccc(F)cc1 [Ezetimibe] | 111 | 104 | 108 | 115 | 111 | 112 | 116 | 112 |
| O=C(O)C[C@H](O)C[C@H](O)/C=C/c1c(C2CC2)nc2ccccc2c1-c1ccc(F)cc1 [Pitavastatin calcium] | 109 | 109 | 85.5 | 7.03 | 117 | 109 | 88.9 | 4.53 |
| CCOCC(O)COc1ccc(NC(=O)CC[S+](C)C)cc1 (stereo not drawn) [Suplatast tosylate] | 106 | 103 | 99.4 | 107 | 101 | 101 | 108 | 120 |
| Nc1nc(F)nc2c1ncn2[C@@H]1O[C@H](COP(=O)(O)O)[C@@H](O)[C@@H]1O [Fludarabine Phosphate] | 115 | 108 | 119 | 113 | 108 | 115 | 119 | 111 |
| COc1ccccc1OCC(O)CN1CCN(CC(=O)Nc2c(C)cccc2C)CC1 (stereo not drawn) [Ranolazine] | 85 | 102 | 98 | 112 | 105 | 102 | 107 | 118 |
| CC[C@@H](CO)NCCN[C@@H](CC)CO [Ethambutol HCl] | 100 | 93.4 | 102 | 112 | 90.2 | 91.3 | 102 | 3.47 |
| O=C(O)c1cc(=O)c2ccccc2o1 [Chromocarb] | 103 | 105 | 109 | 110 | 111 | 103 | 107 | 115 |
| CC[C@@]1(O)C(=O)OCc2c1cc1n(c2=O)Cc2cc3c(CN(C)C)c(O)ccc3nc2-1 [Topotecan HCl] | 58.6 | 37.4 | 19.8 | 9.1 | 52.3 | 30.9 | 15.1 | 6.41 |
| CNC(=O)c1cc(Oc2ccc(NC(=O)Nc3ccc(Cl)c(C(F)(F)F)c3)c(F)c2)ccn1 [Regorafenib] | 107 | 113 | 109 | 114 | 110 | 110 | 114 | 134 |
| C[C@H](Cc1cc2c(c(C(N)=O)c1)N(CCCO)CC2)NCCOc1ccccc1OCC(F)(F)F [Silodosin] | 106 | 98.3 | 102 | 105 | 102 | 104 | 108 | 104 |
| CN1CC(=O)NC1=N [Creatinine] | 105 | 104 | 106 | 114 | 102 | 97.3 | 100 | 108 |

| Structure (SMILES) | relative cell viability [1] | relative cell viability [2] | relative cell viability [3] | relative cell viability [4] | relative cell viability [5] | relative cell viability [6] | relative cell viability [7] | relative cell viability [8] |
| --- | --- | --- | --- | --- | --- | --- | --- | --- |
| NS(=O)(=O)c1cc(Cl)c(Cl)c(S(N)(=O)=O)c1 [Dichlorphenamide] | 109 | 106 | 103 | 115 | 105 | 102 | 103 | 109 |
| CCCN[C@H]1CCc2nc(N)sc2C1 [Pramipexole dihydrochloride monohydrate] | 103 | 98.2 | 99.8 | 107 | 99 | 105 | 101 | 110 |
| O=C(O[C@H]1CN2CCC1CC2)N1CCc2ccccc2[C@@H]1c1ccccc1 [Solifenacin succinate] | 110 | 111 | 115 | 106 | 104 | 112 | 105 | 113 |
| C#C[C@]1(O)CC[C@H]2[C@@H]3CCc4cc(OC)ccc4[C@H]3CC[C@@]21C [Mestranol] | 101 | 106 | 101 | 101 | 99.9 | 97.3 | 103 | 85.7 |
| CC[C@H](C)[C@H](N)C1=N[C@H](C(=O)N[C@@H](CC(C)C)C(=O)N[C@H](CCC(=O)[O-])C(=O)N[C@H](C(=O)N[C@H]2CCCCNC(=O)[C@H](CC(N)=O)NC(=O)[C@@H](CC(=O)[O-])NC(=O)[C@H](Cc3cnc[nH]3)NC(=O)[C@@H](Cc3ccccc3)NC(=O)[C@H]([C@@H](C)CC)NC(=O)[C@@H](CCCN)NC2=O)[C@@H](C)CC)CS1.[Zn+2] [Bacitracin zinc] | 95.4 | 107 | 109 | 123 | 105 | 107 | 109 | 117 |
| CN(C)C/C=C/C(=O)Nc1cc2c(Nc3ccc(F)c(Cl)c3)ncnc2cc1O[C@H]1CCOC1 [Afatinib] | 102 | 107 | 85.9 | 64.7 | 102 | 102 | 72.5 | 17.6 |
| CCCCc1ncc(/C=C(\Cc2cccs2)C(=O)O)n1Cc1ccc(C(=O)O)cc1 [Eprosartan Mesylate] | 96.2 | 101 | 103 | 104 | 107 | 102 | 102 | 105 |
| CC(O)(P(=O)(O)O)P(=O)(O)O [Etidronate] | 95.8 | 96.9 | 99.7 | 109 | 95.1 | 96.5 | 95.9 | 105 |
| CC1CCc2c(N3CCC(O)CC3)c(F)cc3c(=O)c(C(=O)O)cn1c23 (stereo not drawn) [Nadifloxacin] | 103 | 104 | 102 | 110 | 104 | 103 | 100 | 107 |
| COc1cc(C(=O)NC2CCCNC2)cc(OC)c1OC (stereo not drawn) [Troxipide] | 103 | 109 | 106 | 110 | 109 | 110 | 116 | 113 |
| COC(=O)C1=C(C)NC(C)=C(C(=O)OC)C1c1ccccc1[N+](=O)[O-] [Nifedipine] | 96.4 | 77.6 | 85.4 | 63.7 | 105 | 80.7 | 75.6 | 59 |
| COc1cc(OC)c(C(=O)CCCN2CCCC2)c(OC)c1 [Buflomedil HCl] | 101 | 99.7 | 100 | 114 | 108 | 103 | 105 | 114 |
| Cc1ccc(S(=O)(=O)NC(=O)NN2CC3CCCC3C2)cc1 (stereo not drawn) [Gliclazide] | 104 | 110 | 111 | 104 | 112 | 113 | 118 | 112 |
| S=c1[nH]cnc2nc[nH]c12 [Mercaptopurine] | 112 | 104 | 111 | 99.1 | 103 | 103 | 108 | 103 |
| CCCCc1oc2ccccc2c1C(=O)c1cc(I)c(OCCN(CC)CC)c(I)c1 [Amiodarone HCl] | 99.8 | 95.4 | 103 | 110 | 102 | 110 | 106 | 116 |
| CN1CC(=O)N2[C@H](c3ccc4c(c3)OCO4)c3[nH]c4ccccc4c3C[C@@H]2C1=O [Tadalafil] | 106 | 105 | 116 | 112 | 106 | 112 | 110 | 121 |
| CCOC(=O)c1ncn2c1CN(C)C(=O)c1cc(F)ccc1-2 [Flumazenil] | 104 | 107 | 100 | 115 | 107 | 98.5 | 104 | 106 |
| Nc1nc2n[nH]nc2c(=O)[nH]1 [Azaguanine-8] | 92 | 105 | 102 | 111 | 103 | 102 | 98.7 | 104 |
